This note sets out measurements from PubChem BioAssay (NCATS).

Records with an inconclusive call do not appear. Where a call stands in place of a potency, no number is given. Calls of active or inactive are those of the source. The call rests on the fitted dose curve; in most records, active means well fitted inhibition curve with a large enough effect; inconclusive means small, poorly fitted or top-dose-only effect; inactive means no such curve, though single readings can be large or run the other way.
Potency means the concentration at half of the fitted maximal effect.

The first assay is described as follows: qHTS assay for measurement of the activity of small molecule inhibitors on Zika virus induced Caspase-3 activity in human iPSC derived neural progenitor cells (hNPCs) (AID 1224857). Further: nearly all actives have a fitted effect of over 65% in size. The note with it: hNPCs ZIKV-induced caspase-3/7, Caspase-Glo luminescence, 6 h; series mostly up to 45.7 µM. Put shortly:
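Percent inhibition of virus-induced caspase-3/7 luminescence (Caspase-Glo), scaled between uninfected cells and Zika-infected cells. hNPCs received compound 1 hr before ZIKV at 2 FFU/cell, with 6 hours infection at 37 C.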
In general terms: qHTS replaces the single test concentration by a dilution series.
For the compound `O=c1[nH]nc(OCCCc2ccc(Cl)cc2)c(NCc2cccnc2)c1Br`, the Potency result is “inactive”.
The same measure, in the same setting: the value for `COc1cc2c(cc1Cc1cccc(Cl)c1F)c(=O)c(C(=O)O)cn2[C@H](CO)C(C)C` was “inactive”; that for `CC(C)C[C@@H](N)[C@H](O)C(=O)N[C@H](C(=O)N[C@H](C(=O)N[C@@H](CC(=O)O)C(=O)O)C(C)C)C(C)C` was “inactive”; that for `C=C1[C@H](n2cnc3c(=O)[nH]c(N)nc32)C[C@H](O)[C@H]1CO` was “inactive”.
The same measure, in the same setting: the value for `C[C@@H](O[C@H]1OCCN(Cc2n[nH]c(=O)[nH]2)[C@@H]1c1ccc(F)cc1)c1cc(C(F)(F)F)cc(C(F)(F)F)c1` was 8.33 µM (active); that for `CC(O)=C(C#N)C(=O)Nc1ccc(C(F)(F)F)cc1` was 1.18 µM (active).
Still for that read-out and setting: for `CCC(=O)NCC[C@@H]1CCc2ccc3c(c21)CCO3` the value was “inactive”.
As for `O[C@@H](COc1cccc2ncccc12)CN1CCN(C2c3ccccc3[C@@H]3[C@H](c4ccccc42)C3(F)F)CC1` (stereo partly drawn), the Potency is 26.4 µM (active).
On the same count and under the same terms, the value for `Cc1csc(-c2nnc(Nc3ccc(Oc4ncccc4-c4ccnc(N)n4)cc3)c3ccccc23)c1` was “inactive”.

A further assay in a line: qHTS assay for measurement of the activity of small molecule inhibitors on Zika virus induced Caspase-3 activity in human astrocytoma cells (AID 1224859). The note with it: SNB-19 ZIKV-induced caspase-3/7, luminescence, 6 h; series mostly up to 45.7 µM. Put shortly:
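Luminescent caspase-3/7 read-out (30 min reagent, room temperature) in human SNB-19 cells infected 6 h with ZIKV (2 FFU/cell) after 1 h compound pre-incubation; Data were normalised to uninfected and infected wells.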
Consider `CCCCc1ccc(NS(=O)(=O)c2ccc(C)c(C(=O)N3CCN(c4cccc(C)c4C)CC3)c2)cc1`, for which the Potency result was “inactive”.
On the same count and under the same terms, the value for `Cc1cccc2c1CC[C@H](CN1CCC(c3c(Cl)cccc3Cl)CC1)C[C@@H]2O` was “inactive”; that for `O=c1[nH]c(=O)n([C@H]2C[C@@H](O)[C@@H](CO)O2)cc1I` was “inactive”.
With `Cc1nc(NC(=O)N2CCC[C@@H]2C(N)=O)sc1-c1csc(C(C)(C)C)n1`, the Potency result was “inactive”.
Same read-out and setting: for `O=C(Nc1ccc(OC(F)(F)F)cc1)c1sccc1NCc1ccnc2ccccc12` the value was 6.62 µM (active).
Still for that read-out and setting: the value for `O=C1CN2Cc3c(ccc(Cl)c3Cl)N=C2N1` was “inactive”; that for `NCC1CCC(C(=O)O)CC1` (stereo not drawn) was “inactive”.
The same measure, in the same setting: for `CN(C)CCN(C)C(=O)c1ccc(NC(=O)Nc2ccc(-c3nc(N4CCOCC4)c4ccn(CC(F)(F)F)c4n3)cc2)cc1` the value was “inactive”; for `CC(=O)OCC(=O)[C@@]1(O)CC[C@H]2[C@@H]3CCC4=CC(=O)C=C[C@]4(C)[C@@H]3[C@@H](O)C[C@@]21C`, “inactive”.
Turning to `CCOC(=O)c1c(CSc2ccccc2)n(C)c2cc(Br)c(O)c(CN(C)C)c12`, the Potency result is “inactive”.
Still for that read-out and setting: the value for `CCc1cc(-c2n[nH]c(C)c2-c2ccc3c(c2)OCCO3)c(O)cc1O` was “inactive”; that for `CC(=O)NCCC(=O)N[C@@H](CCC(N)=O)C(=O)N[C@@H](CO)C(=O)N[C@@H](CCC(N)=O)C(=O)N[C@@H](CCC(N)=O)C(=O)N[C@H](C(=O)N[C@@H](Cc1ccccc1)C(=O)N[C@]1(C)CCCCCCC=CCCC[C@@](C)(C(=O)N[C@@H](CCC(N)=O)C(=O)N[C@@H](CC(N)=O)C(N)=O)NC(=O)[C@H](CC(C)C)NC(=O)[C@H](CC(C)C)NC(=O)[C@@H](CCCNC(=N)N)NC(=O)[C@H](Cc2c[nH]c3ccccc23)NC(=O)[C@H](CC(C)C)NC(=O)[C@H](CC(N)=O)NC1=O)[C@H](C)O` was “inactive”; that for `CC[C@H]1OC(=O)[C@H](C)[C@@H](O[C@H]2C[C@@](C)(OC)[C@@H](O)[C@H](C)O2)[C@H](C)[C@@H](O[C@@H]2O[C@H](C)C[C@H](N(C)C)[C@H]2O)[C@](C)(O)C[C@H](C)C(=NOCOCCOC)[C@H](C)[C@@H](O)[C@]1(C)O` was “inactive”.
`COc1ccc(CCC(=O)Nc2nc3ccc(Cl)cc3s2)cc1OC`: the Potency entry was “inactive”.
Still for that read-out and setting: for `COc1ccc(Cn2ccc3ccc(C(=O)NO)cc32)cc1` the value was “inactive”.
On the same count and under the same terms, the value for `O=C(O)CCC=CCC[C@@H]1[C@H](N2CCCCC2)[C@@H](O)C[C@@H]1OCc1ccc(-c2ccccc2)cc1` was “inactive”; that for `C[C@H](CCC(=O)O)[C@H]1CC[C@H]2[C@H]3[C@@H](CC[C@]12C)[C@@]1(C)CC[C@@H](O)C[C@H]1C[C@@H]3O` was “inactive”.
On the same count and under the same terms, the value for `O=C(CO)N1CCC(c2[nH]nc(-c3ccc(Cl)cc3)c2-c2ccncn2)CC1` was “inactive”; that for `O=C(Nc1ncc(SCCN2CCCC2)s1)[C@]1(c2ccc(S(=O)(=O)C3CC3)cc2)C[C@@H]1C1CCCCC1` was “inactive”.
Take `N#CC(=C1Nc2ccccc2S1)c1ccnc(OCc2ccc(CN3CCOCC3)cc2)n1`: the Potency result was “inactive”.
As to `C[C@]12CCC3=C4CCC(=O)C=C4CC[C@@H]3[C@H]1CC[C@@]2(O)CC#N`, the Potency result is “inactive”.
On the same count and under the same terms, for `Cc1ccc(S(=O)(=O)Nc2nc3ccccc3nc2Nc2ccc3nsnc3c2)cc1` the value was “inactive”.
Consider `CC1=C(CC(=O)O)c2cc(F)ccc2C1=Cc1ccc(S(C)=O)cc1` (stereo not drawn), for which the Potency entry was “inactive”.
The same measure, in the same setting: the value for `CC(C)C[C@@H](N)[C@H](O)C(=O)N[C@H](C(=O)N[C@H](C(=O)N[C@@H](CC(=O)O)C(=O)O)C(C)C)C(C)C` was “inactive”.
